Compounds with a hit are over-represented: about 3.5% of the library has one in this group of screens.
mHTT CaM bind = inhibitors of human mutant huntingtin-calmodulin interaction; AID 1671202; actives 3.6% (n = 190,000); AlphaScreen His-mHTT/GST-CaM binding, luminescence; inhibition, % at 15 µM
Pf apPOL block = Pf-apPOL DNA polymerase inhibition; Recombinant Pf-apPOL, molecular beacon fluorescence, 1.5 h; inhibition, % at 10 µM; actives 0.25% (n = 210,000)
Numbers stand for hits. Rule as the data show it: active = inhibition above about 50%; inactive = the rest.

Screening Cc1nc(SCc2ccccc2F)[nH]c(=O)c1CC(=O)Nc1ccc2c(c1)OCCO2 returned mHTT CaM bind inactive and Pf apPOL block inactive.
COc1ccc2cc3cc(C(=O)NCC4CCCO4)oc3nc2c1 (stereo unspecified) was read as mHTT CaM bind inactive and Pf apPOL block inactive.
`O=C(Cn1cnc(SCc2ccccc2)n1)Nc1cccc([N+](=O)[O-])c1` gave mHTT CaM bind inactive and Pf apPOL block inactive.
Screening Cc1ccnc(NS(=O)(=O)c2ccc(NC(=O)c3ccc(-n4ccnc4)nn3)cc2)n1 returned mHTT CaM bind inactive and Pf apPOL block inactive.
For CCOc1ccc(N=C2C(=O)Nc3ccccc32)cc1 the results were mHTT CaM bind inactive and Pf apPOL block inactive.
Screening Cc1[nH]c2ccccc2c1/C=N\Nc1nc2ccccc2[nH]1 returned mHTT CaM bind active.
Screening CC(C)C(=O)Nc1c2c(nn1-c1ccc(Oc3ccccc3)cc1)CSC2 returned mHTT CaM bind 65.0 and Pf apPOL block inactive.
Screening N#CCCc1cccc(NC(=O)c2cc3n(n2)C(C(F)(F)F)CC(c2ccc(Cl)cc2)N3)c1 (stereo unspecified) returned mHTT CaM bind 74.0 and Pf apPOL block inactive.
`COc1ccc(Br)c(C(=O)N2CCc3[nH]cnc3C23CCCC3)c1` gave mHTT CaM bind inactive and Pf apPOL block inactive.
COc1ccc(C2CC(C3C(=O)c4ccccc4C3=O)=NN2)cc1 (stereo unspecified) was read as mHTT CaM bind 100 and Pf apPOL block inactive.
For CCN(CC)S(=O)(=O)c1cc(C(=O)Nc2cccc(O)c2)ccc1Cl the results were mHTT CaM bind inactive and Pf apPOL block inactive.
Screening COc1ccc2oc(C)c(C(=O)O)c2c1 returned mHTT CaM bind inactive and Pf apPOL block inactive.
`Cc1ccn2cc(C(=O)NC3CCCC3)nc2c1` gave mHTT CaM bind inactive and Pf apPOL block inactive.
Cc1ccc(NC(=O)C2CCCN(c3nnc4cccc(C)n34)C2)cc1F (stereo unspecified) was read as mHTT CaM bind 53 and Pf apPOL block inactive.
For Cc1ccc(NC(=O)NCCC2CCN(S(=O)(=O)c3ccccc3)CC2)cc1 the results were mHTT CaM bind inactive and Pf apPOL block inactive.
For CCOc1cccc(N2C(=O)NC(=O)/C(=C\c3ccc(Oc4ccc([N+](=O)[O-])cn4)cc3)C2=O)c1 the results were mHTT CaM bind 50 and Pf apPOL block inactive.
Cc1cccc(C)c1NC(=O)CN1N=NC2C(=O)N(c3ccc(F)cc3)C(=O)C21 (stereo unspecified) was read as mHTT CaM bind inactive and Pf apPOL block inactive.
`CN1C(=O)/C(=C\c2nc3ccccc3c(=O)[nH]2)c2ccccc21` gave mHTT CaM bind inactive and Pf apPOL block inactive.
`CC(C(=O)Nc1nc2ccccc2s1)N1C(=O)c2ccccc2C1=O` (stereo unspecified) gave mHTT CaM bind inactive and Pf apPOL block inactive.
Screening O=C(c1ccc(F)c(F)c1)N1CCC(CCOc2ccccc2F)CC1 returned mHTT CaM bind inactive and Pf apPOL block inactive.
`NS(=O)(=O)c1cc(C(=O)N2CCc3ccccc32)c(Cl)cc1Cl` gave mHTT CaM bind 60 and Pf apPOL block inactive.
Screening CCOc1ccc(C(=O)N2CCN(c3nc4ccncc4n(C)c3=O)CC2)cc1 returned mHTT CaM bind inactive and Pf apPOL block inactive.
Screening COc1ccc(C2Nc3c(OC)ccc(Cl)c3C3C=CCC32)cc1[N+](=O)[O-] (stereo unspecified) returned mHTT CaM bind 62 and Pf apPOL block inactive.
CC(=O)c1c(C(C)=O)c(C)n(-c2cc(C)c(C)cc2N)c1C was read as mHTT CaM bind inactive and Pf apPOL block inactive.
`CCCn1cc2c3c(cccc31)CN(C(=O)c1ccsc1)CC2` gave mHTT CaM bind inactive and Pf apPOL block inactive.
`CCC(=O)Nc1cccc(-c2noc(C3CCCN(C(=O)c4cccc(OC)c4)C3)n2)c1` (stereo unspecified) gave mHTT CaM bind inactive and Pf apPOL block inactive.
Screening Nc1nc(N)nc(Cn2c(-c3nonc3N)nc3ccccc32)n1 returned mHTT CaM bind inactive and Pf apPOL block inactive.
Screening COc1cc(OC)c2c(-c3ccccc3)cc(=O)oc2c1C(CCN1CCOCC1)c1ccc2c(c1)OCO2 (stereo unspecified) returned mHTT CaM bind 84.2 and Pf apPOL block inactive.
Screening COc1cc([N+](=O)[O-])cc2c1NC(c1ccc(Cl)cc1)C1CC=CC21 (stereo unspecified) returned mHTT CaM bind inactive and Pf apPOL block inactive.
For O=C(NCc1ccco1)c1cc(-c2ccc(Br)s2)nc2ccccc12 the results were mHTT CaM bind inactive and Pf apPOL block inactive.
For CC(C(=O)Nc1ccccn1)N1C(=O)C2C3C=CC(C3)C2C1=O (stereo unspecified) the results were mHTT CaM bind inactive and Pf apPOL block inactive.
Screening O=C(c1ccccn1)N1CC2CC1CC2NS(=O)(=O)c1ccccc1 (stereo unspecified) returned mHTT CaM bind inactive and Pf apPOL block inactive.
Screening COc1cccc(-c2csc(Nc3cc(C)ccn3)n2)c1 returned mHTT CaM bind inactive and Pf apPOL block inactive.
Cn1cc(C(c2ccc(Br)o2)c2cn(C)c3ccccc23)c2ccccc21 was read as mHTT CaM bind inactive and Pf apPOL block inactive.
CC(=O)NC(c1ccc([N+](=O)[O-])cc1)c1ccc2cccnc2c1O (stereo unspecified) was read as mHTT CaM bind 100 and Pf apPOL block inactive.
Cc1ccc(S(=O)(=O)N(/C=C2\Sc3ccccc3C2=O)c2ccc([N+](=O)[O-])cc2)cc1 was read as mHTT CaM bind 60 and Pf apPOL block inactive.
Screening CCN1CCN(Cc2c(O)ccc3c2OC(=Cc2c[nH]c4ccccc24)C3=O)CC1 returned mHTT CaM bind 54 and Pf apPOL block inactive.
`COc1ccc(N(CC(=O)NC2CCCC2)S(=O)(=O)c2ccc(C)c([N+](=O)[O-])c2)cc1` gave mHTT CaM bind inactive and Pf apPOL block inactive.
For Cc1ccccc1N=c1oc2ccccc2cc1C(=O)Nc1nccs1 the results were mHTT CaM bind inactive and Pf apPOL block inactive.
Screening COc1ccc(/C=C2\C=C(c3ccccc3)N(c3cccnc3)C2=O)cc1Br returned mHTT CaM bind 53 and Pf apPOL block inactive.
Screening Cc1cccn2c(=O)c3cc(C(=O)NCC4CCCO4)c(=N)n(Cc4ccco4)c3nc12 (stereo unspecified) returned mHTT CaM bind inactive and Pf apPOL block inactive.
For COc1ccc(NC(=O)CSc2cccc3cccnc23)c([N+](=O)[O-])c1 the results were mHTT CaM bind inactive and Pf apPOL block inactive.
`CCC1=NN(C(=O)c2ccc(Br)cc2)C(O)(c2ccc(OC)cc2)C1` (stereo unspecified) gave mHTT CaM bind 59 and Pf apPOL block inactive.
`O=C(Cc1cccc(F)c1)N1CCc2[nH]cnc2C1c1ccccn1` (stereo unspecified) gave mHTT CaM bind 70.4 and Pf apPOL block inactive.
`O=C(NC(c1cccc(F)c1)c1ccc2cccnc2c1O)c1ccccc1` (stereo unspecified) gave mHTT CaM bind 100 and Pf apPOL block inactive.
`Nc1nc(-c2nccs2)cc(C(F)(F)F)n1` gave Pf apPOL block inactive.
O=C(OCc1cn(-c2cccc(Cl)c2Cl)nn1)c1c(F)cccc1F was read as Pf apPOL block inactive.
`NC(=S)N/N=C/c1c2ccccc2cc2ccccc12` gave mHTT CaM bind inactive.
Screening O=C1CCC(=O)N1c1ccc(Nc2ccc3c(c2)CCC3)c([N+](=O)[O-])c1 returned mHTT CaM bind 74 and Pf apPOL block inactive.
`O=C(Cn1cc(-c2ccccc2)oc1=O)N1CCSCC1` gave mHTT CaM bind inactive and Pf apPOL block inactive.
COCC(=O)NCCn1ncc2c(N3CCN(c4ccc(F)cc4)CC3)ncnc21 was read as mHTT CaM bind inactive and Pf apPOL block inactive.

Screening data as filed in PubChem BioAssay.
